Consider 18 compounds from PubChem BioAssay (NCATS).

Results filed as inconclusive are left out. A call without a number means that no potency is given here. Calls of active or inactive are those of the source. Calls come from the whole dose curve; as a rule, active = well fitted inhibition curve with a large enough effect; inconclusive = small, poorly fitted or top-dose-only effect; inactive = flat fitted curve, though single readings scatter. *1 amine or outer side, *2 acyl side, *3 side chain or, on linkers, in order; H or OH if unused. Where a SMILES comes first, the peptide text is derived from it. [ ]: non-standard residue; d: D form. X4 = CC(C)=CCc1cc(C(O)C(N[*:1])C(=O)[*:2])ccc1O
Potency is the fitted concentration of half-maximal effect.

This experiment is described as follows: P-glycoprotein substrates identified in KB-8-5-11 adenocarcinoma cell line, qHTS therapeutic library screen (AID 1346987). Note: nearly all actives have a fitted effect of over 65% in size. To be noted: KB-8-5-11 (P-gp overexpressing) viability, CellTiter-Glo, 72 h; series mostly up to 44.5 µM. The gist of the method: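 P-gp-mediated resistance screen: KB-8-5-11 cells treated 72 h with compounds in dose-response. CellTiter-Glo viability.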
On the technique in general: In qHTS, concentration-response curves come from the screen itself.
Turning to `O=C(c1ccccc1)c1ccc2nc(NC(=O)c3csc(C4CCN(c5ncnc6ccsc56)CC4)n3)[nH]c2c1`, the Potency is 5.8 µM (active).
For the compound `COc1ccc(CC2C(=O)NC(C)C(=O)N(C)C3Cc4ccc(cc4)Oc4cc(ccc4OC4OC(CO)C(O)C(O)C4O)CC(C(=O)NC(C)C(=O)NC(C)C(=O)N2C)N(C)C3=O)cc1` (stereo not drawn), the activity change, negative = cytotoxicity was -5.43% [at 9.29 µM] (inactive).
Consider `O=C(COc1cccc2c(=O)[nH]ccc12)c1ccccc1`, for which the Potency entry is “inactive”.
Turning to `Cc1ccc(S(=O)(=O)Cc2nc(-c3ccc(C(=O)NCc4cccnc4)cc3)oc2C)cc1`, the Potency is 0.058 µM (active).
Same read-out and setting: in the case of `COc1ccc([C@@H]2OC[C@H]3[C@@H]2CO[C@@H]3c2ccc(OC3OC(CO)C(O)C(O)C3O)c(OC)c2)cc1OC` (stereo partly drawn) it was “inactive”; in that of `COc1cc2ncnc(N3CCC(Oc4cnc5ccccc5n4)C3)c2cc1OC` (stereo not drawn), 0.461 µM (active); in that of `COc1ccc(-c2cnc3ccc(NCc4ccc(S(N)(=O)=O)cc4)nn23)cc1OC`, “inactive”.
As to `CC/C=C\CCO[C@@H]1O[C@H](CO)[C@@H](O)[C@H](O)[C@H]1O`, the Potency entry was “inactive”.
With `Nc1ccc(-c2cccc3c(=O)cc(N4CCOCC4)oc23)cc1`, the Potency was 6.51 µM (active).
The same measure, in the same setting: as for `COC(=O)CCc1cc2ccoc2c(OC)c1O[C@@H]1O[C@H](CO)[C@@H](O)[C@H](O)[C@H]1O`, the entry is “inactive”; as for `C[C@]12C=C[C@@]3(CCC4[C@](C)(CO)CCC[C@@]4(C)C3CC1)C2` (stereo partly drawn), “inactive”.
On to `COc1cc(O)cc(C)c1C(=O)O[C@H]1[C@@H](OC(C)=O)[C@H](n2ccc(=O)[nH]c2=O)O[C@@H]1CO`, for which the Potency result is “inactive”.
`CC[C@]12C=CCN3CC[C@@]4(c5cc([C@@]6(C(=O)OC)C[C@H]7C[C@@H](C(C)(F)F)CN(Cc8c6[nH]c6ccccc86)C7)c(OC)cc5N(C)[C@H]4[C@@](O)(C(=O)OC)[C@@H]1OC(C)=O)[C@@H]32`: the Potency is 5.44 µM (active).
On the same count and under the same terms, in the case of `Cn1nnc(-c2ccc(-c3ccc(N4C[C@H](CO)OC4=O)cc3F)cn2)n1` it was “inactive”.
Consider `CC(C)=CCc1cc(C(O)C2NC(=O)CNC(=O)C(Cc3c[nH]c4ccccc34)NC(=O)C3CCCN3C(=O)CNC(=O)C(C(C)C)NC(=O)CNC2=O)ccc1O` (stereo not drawn) (cyclo(G[X4]GVGPW); configuration not given here), for which the activity change, negative = cytotoxicity is -0.495% [at 9.29 µM] (inactive).
For `CCNC(=O)Nc1ncc(-c2cc(-c3c(C)cc(OC)cc3C)nc(-c3cnccn3)n2)s1`, the Potency entry was “inactive”.
Regarding `C=CC(C)(C)c1[nH]c2cc3c(cc2c1CC1NC(=O)C2CCCN2C1=O)C=CC(C)(C)O3` (stereo not drawn), the Potency result is “inactive”.
The same measure, in the same setting: as for `O=C1OCC(c2ccccc2)=C1Cc1ccccc1`, the entry is “inactive”.
